Experimental findings from PubChem BioAssay (NCI) are described below.

SMILES strings stand for the structures. This is part of a sample that, as a whole, favours compounds with a hit. Of some 83,000 tested, about 20% had one in any assay.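 Interpretation: 100, growth as untreated; towards 0, rising growth inhibition; 0, no net growth; 0 to -100, cell death. Compounds scoring below 10 were considered active.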 A number with no mark means an inactive call. Active and inactive are the calls of the source.

Test systems include T-47D breast; BT-549 breast; MDA-MB-435 melanoma; SW-620 colon; MCF7 breast; HCT-116 colon; HCC-2998 colon; KM12 colon.
Common to all, as to test: NCI-60 one-dose screen, 48 h (100 = growth as untreated, 0 = no growth, -100 = all killed)
Holding throughout (details): 10 µM unless noted

Regarding `CN(C)CC1=NC2SC=C(c3ccccc3)C2C(=O)N1CC#N` (stereo not drawn), the growth was 86.8% in the assay with T-47D breast; 118% in the assay with BT-549 breast; 95.3% in the assay on MDA-MB-435 melanoma; 104% in the assay with SW-620 colon; 121% in the assay with MCF7 breast; 103% with HCT-116 colon. Besides, the growth in the assay on HCC-2998 colon is 97.5%; with KM12 colon, 101%.
Turning to `S=C(c1ccc2c(c1)OCO2)N1CCN(c2ccccc2Cl)CC1`, the growth is 94% with T-47D breast; 81.6% in the assay with BT-549 breast; 99.9% in the assay with MDA-MB-435 melanoma; 102% in the assay on SW-620 colon; 103% in the assay with MCF7 breast; 92.3% with HCT-116 colon. Further, the growth was 113% with HCC-2998 colon and 103% with KM12 colon.
On to `COc1ccc(CN2C(=O)C(Cl)=C(Nc3cccc(C(F)(F)F)c3)C2=O)cc1`, for which the growth is 60.8% in the assay on T-47D breast; 26.3% in the assay on BT-549 breast; 25.5% in the assay with MDA-MB-435 melanoma; 28.8% in the assay with SW-620 colon; 29.5% in the assay on MCF7 breast; 28.9% in the assay on HCT-116 colon. In addition, the growth with HCC-2998 colon is 53.2%; with KM12 colon, 70.2%.
For the molecule `CC1SC(c2ccc(OCc3ccccc3)cc2)N(NC(=O)C(O)(c2ccccc2)c2ccccc2)C1=O` (stereo not drawn), the growth was 25.8% with T-47D breast; 92.9% in the assay with BT-549 breast; 57.7% in the assay on MDA-MB-435 melanoma; 69.7% in the assay with SW-620 colon; 35.7% in the assay with MCF7 breast; 39.6% in the assay on HCT-116 colon. Besides, the results for the growth in the assay on HCC-2998 colon and in the assay with KM12 colon were 79.9% and 34.2%, respectively.
On to `Cc1cccc(-c2nc(N(C)c3ccc4ncsc4c3)c3ccccc3n2)n1`, for which the growth in the assay on T-47D breast was 60.6%; in the assay on BT-549 breast, 87.1%; with MDA-MB-435 melanoma, -3.29% (active); with SW-620 colon, 57.9%; in the assay with MCF7 breast, 45%; with HCT-116 colon it was 65.2%. Besides, the values for the growth in the assay on HCC-2998 colon and in the assay on KM12 colon were 84.2% and 55.4%, respectively.
As for `N#Cc1c(-c2cccc(Cl)c2)cc(-c2cccc(F)c2)[nH]c1=O`, the growth in the assay on T-47D breast was 84.5%; in the assay with BT-549 breast, 86.4%; in the assay with MDA-MB-435 melanoma, 90.4%; with SW-620 colon it was 97%; in the assay with MCF7 breast, 89.2%; in the assay on HCT-116 colon it was 88.5%. The growth was 106% with HCC-2998 colon and 87.9% with KM12 colon.
For the molecule `Cc1c(C)c2c(c(C)c1OCC(=O)O)CC[C@@](C)(CCC[C@@H](C)CCC[C@@H](C)CCCC(C)C)O2`, the growth was 23.6% [50 µM] in the assay with T-47D breast; -4.37% [50 µM] (active) in the assay with BT-549 breast; 15% [50 µM] with MDA-MB-435 melanoma; -41.8% [50 µM] (active) with SW-620 colon; 15.6% [50 µM] with MCF7 breast; -66.1% [50 µM] (active) in the assay with HCT-116 colon. The growth is -3.58% [50 µM] (active) in the assay with HCC-2998 colon and -73.8% [50 µM] (active) in the assay on KM12 colon.
Consider `Cc1cc(=O)oc2c1ccc1oc(C#N)c(C)c12`, for which the growth with T-47D breast is 88.6%; in the assay with BT-549 breast, 94%; with MDA-MB-435 melanoma, 95.5%; with SW-620 colon it was 95.7%; in the assay on MCF7 breast, 102%; in the assay on HCT-116 colon, 89.9%. Also, the results for the growth in the assay on HCC-2998 colon and in the assay with KM12 colon were 106% and 104%, respectively.
In the case of `COc1ccc2nc(NNC(=O)c3cnccn3)c3cccn3c2c1`, the growth is 0.223% (active) in the assay on T-47D breast; 12.7% in the assay on BT-549 breast; 13.5% in the assay with MDA-MB-435 melanoma; 0.919% (active) in the assay with SW-620 colon; -31.6% (active) in the assay with MCF7 breast; -26.5% (active) with HCT-116 colon. For the same molecule, the growth is 37.4% with HCC-2998 colon and 4.7% (active) in the assay on KM12 colon.
Consider `O=C1CC(N2C(=O)/C(=C/C(Cl)=C\c3ccc([N+](=O)[O-])cc3)SC2=S)C(=O)N1c1ccc(O)cc1` (stereo not drawn), for which the growth in the assay on T-47D breast was 17.2%; in the assay with BT-549 breast, -17.3% (active); with MDA-MB-435 melanoma, -12% (active); in the assay on SW-620 colon it was 0.226% (active); with MCF7 breast, -11.6% (active); in the assay with HCT-116 colon, -31.2% (active). Moreover, the values for the growth in the assay on HCC-2998 colon and with KM12 colon were -81.6% (active) and -72.4% (active), respectively.
On to `c1ccc(-c2nc([P+](c3ccccc3)(c3ccccc3)c3ccccc3)c(N3CCOCC3)o2)cc1`, for which the growth in the assay with T-47D breast is -3.03% (active); with BT-549 breast, -5.41% (active); with MDA-MB-435 melanoma, -1.04% (active); with SW-620 colon, 14.4%; in the assay on MCF7 breast it was 2.94% (active); in the assay on HCT-116 colon, 2.08% (active). Also, the values for the growth with HCC-2998 colon and in the assay on KM12 colon were 26.5% and -1.22% (active), respectively.
Regarding `CC(C)(C)n1cc(-c2ccnc(NCCCNS(=O)(=O)c3ccccc3)c2)c(-c2ccccc2)n1`, the growth in the assay with T-47D breast was 9.34% (active); with BT-549 breast it was 53.4%; in the assay with MDA-MB-435 melanoma, 82.1%; with SW-620 colon, 77.1%; in the assay with MCF7 breast, 62%; with HCT-116 colon, 57.5%. Also, the growth is 78.1% in the assay on HCC-2998 colon and 71.9% with KM12 colon.
As for `CCCCCCCCn1ccc2cc(NC(=O)Cn3cc(CN4CCCC4)nn3)ccc21`, the growth was 24.1% in the assay with T-47D breast; 70.8% in the assay with BT-549 breast; -72.2% (active) with MDA-MB-435 melanoma; -54.8% (active) in the assay on SW-620 colon; 8.32% (active) in the assay with MCF7 breast; 37.7% in the assay on HCT-116 colon. Besides, the growth is -54% (active) in the assay with HCC-2998 colon and 41.8% in the assay on KM12 colon.
As for `COc1cc2c(cc1-c1c(C)noc1C)ncc1nc(C3CCCCC3)n(C3CCC(OC(F)F)CC3)c12` (stereo not drawn), the growth in the assay on T-47D breast is -0.67% (active); in the assay with BT-549 breast, 51.5%; in the assay with MDA-MB-435 melanoma, 41.6%; in the assay with SW-620 colon it was 58.3%; in the assay on MCF7 breast, 15.1%; with HCT-116 colon, 24.8%. Besides, the growth with HCC-2998 colon was 42.7%; in the assay on KM12 colon it was 39.2%.
`Cc1ccc(NCCN(C)C)c2c(=O)c3ccccc3sc12`: the growth was 22.3% in the assay on T-47D breast; 76.6% in the assay with BT-549 breast; 13.2% with MDA-MB-435 melanoma; 8.96% (active) with SW-620 colon; 0.259% (active) with MCF7 breast; 10.2% in the assay with HCT-116 colon. Moreover, the results for the growth with HCC-2998 colon and with KM12 colon were -16.2% (active) and 23.3%, respectively.
Consider `COc1cc(/C=C/C(=O)c2cccc(-n3cc(-c4ccccc4)[nH]c3=O)c2)ccc1O`, for which the growth in the assay with T-47D breast was 62.9%; with BT-549 breast it was 43.9%; in the assay with MDA-MB-435 melanoma, 58.5%; with SW-620 colon it was 4.95% (active); with MCF7 breast, 16.5%; in the assay with HCT-116 colon, 13.5%. Also, the growth was 78.9% in the assay with HCC-2998 colon and 15% with KM12 colon.
